According to PubChem BioAssay (Tox21):
The source made the active and inactive calls. A call without a number means that no potency is given here. Calls follow the shape of the dose curve; as a rule, active = well fitted activation curve with a large enough effect in the repeat runs; inconclusive = weak or mixed curves; inactive = flat fitted curve, though single readings scatter.

Experiment: A CellTox Green Cytotoxicity Assay to monitor cytotoxicity in HEK293 cells - 0 hour (AID 1224869); also: nearly all actives have a fitted effect of over 50% in size
Details: CellTox Green fluorescence; series mostly up to 76.8 µM
Text: National Center for Advancing Translational Sciences [NCATS]
NIH Chemical Genomics Center [NCGC]
U.S. Environmental Protection Agency [EPA]
National Institutes of Environmental Health Sciences [NIEHS]
National Toxicology Program [NTP]
Cell-based models are critical for drug discovery. Determining the natural cytotoxic effects resulting from test compounds is an essential research activity. A CellTox Green Cytotoxicity Assay to monitor cytotoxicity in real time of continues cell culture during 40 hours of the compound treatment was used to screen Tox21 10K library compounds in Hek293 cells. CellTox Green Cytotoxicity Assay is a nonlytic, homogeneous, biofluorescent method to measure cytotoxicity in cell culture after experimental manipulation. The assay system uses a proprietary asymmetric cyanine dye that is excluded from viable cells but preferentially stains the dead cell's DNA. […] Viable cells produce no appreciable increases in fluorescence. Therefore, the fluorescence signal produced by the binding interaction with dead cell DNA is proportional to cytotoxicity.
The mixture of Hek293 cell suspension and reagents were dispensed at 600cells/6 ul/well in 1536-well tissue culture treated black solid bottom plates using a Multidrop dispenser. After the assay plates were incubated at a 37 C/5% CO2 incubator for 5 hours, 23 nL of compounds dissolved in DMSO, positive and negative controls was transferred to the assay plate by a pintool work station. The plates were incubated at 37 C for 40 hours. The fluorescence intensity were measured at 0h, 8h, 16h, 24h, 32h and 40h time points using ViewLux plate reader during compound treatment.
Potency is read from the fitted curve at half-maximal effect.

SMILES | Potency | cytotoxicity
Fc1c(F)c(F)c(Br)c(F)c1F | inactive | 
O=S1OCCO1 | inactive | 
CC(C)CCCCCOC(=O)CCCCC(=O)OCCCCCC(C)C | inactive | 
NC(=O)Cn1c(=O)cc(CCN2CCN(c3nccc4sccc34)CC2)c2ccc(F)cc21 | inactive | 
O=C(CS)OCCOC(=O)CS | inactive | 
C=CC(C)=CCC=C(C)C | inactive | 
CN(C)C(=O)Nc1ccc(Oc2ccc(Cl)cc2)cc1 | inactive | 
CC[C@@H]([C@H](C)O)n1ncn(-c2ccc(N3CCN(c4ccc(OC[C@@H]5CO[C@@](Cn6cncn6)(c6ccc(F)cc6F)C5)cc4)CC3)cc2)c1=O | inactive | 
C=CCCCCCCCCCCCCCCCC |  | -3.01% [at 6.97 µM] (inactive)
CC(C)CCCCCCOC(=O)CCCCC(=O)OCCCCCCC(C)C | inactive | 
CCCCN(CCCC)C(=S)SSC(=S)N(CCCC)CCCC | inactive | 
C=CC(=O)NCOCC(C)C | inactive | 
CCCCCCCCCCCC(=O)[O][Sn]([CH2]CCC)([CH2]CCC)[O]C(=O)CCCCCCCCCCC | inactive | 
CCOC(=O)[C@@H](C)Oc1ccc(Oc2nc3ccc(Cl)cc3o2)cc1 | inactive | 
CC1(C)C2=CCCC(C)(C)[C@]23CC[C@H]1C3 | inactive | 
CCc1c2c(nc3ccc(OC(=O)N4CCC(N5CCCCC5)CC4)cc13)-c1cc3c(c(=O)n1C2)COC(=O)[C@]3(O)CC | inactive | 
Nc1nc(Cl)nc2c1ncn2[C@@H]1O[C@H](CO)[C@@H](O)[C@@H]1F | inactive | 
CCCC(=O)O[C@]1(C(=O)COC(=O)CC)CC[C@H]2[C@@H]3CCC4=CC(=O)CC[C@]4(C)[C@H]3[C@@H](O)C[C@@]21C |  | -7.53% [at 15.8 µM] (inactive)
Cc1nccn1-c1ccc(Sc2cccc(C3(C(N)=O)CCOCC3)c2)cc1 | inactive | 
CN1CCCN=C1/C=C/c1cccs1 | inactive | 

SMILES | Potency | cytotoxicity
CCCCCCCCCCCC[N+](C)(C)CC(=O)[O-] | inactive | 
CC(C)C(OC(=O)c1ccccc1)C(C)(C)COC(=O)c1ccccc1 (stereo not given) | inactive | 
CC1CC(O)CC(C)(C)C1 (stereo not given) | inactive | 
CCCCCCCCCCCCCCC[C@H](O)[C@@H](N)CO | 19 µM (active) | 
O=C(C(=O)c1ccccc1)c1ccccc1 | inactive | 
c1cc[c]([Bi]([c]2ccccc2)[c]2ccccc2)cc1 | inactive | 
CN(C)CCOC1=Cc2ccccc2Sc2ccc(Cl)cc21 | inactive | 
Oc1cc(O)c(Cl)cc1Cl | inactive | 
C[C@@H]1C[C@H]2[C@@H]3CCC4=CC(=O)C=C[C@]4(C)[C@@]3(F)[C@@H](O)C[C@]2(C)[C@H]1C(=O)CO | inactive | 
O=C1OCCN1/N=C/c1ccc([N+](=O)[O-])o1 | inactive | 
CO/N=C1\CN(c2nc3c(cc2F)c(=O)c(C(=O)O)cn3C2CC2)CC1CN (stereo not given) | inactive | 
CCCOc1ccc(S(=O)(=O)N2CCN(CC)CC2)cc1-c1nc2c(CC)n(Cc3ccccn3)nc2c(=O)[nH]1 | inactive | 
CC1=CC(=O)CC(C)(C)C1(O)/C=C/C(C)=C\C(=O)O (stereo not given) | inactive | 
CCN(CC)CCNC(=O)c1ccc(NC(C)=O)cc1 | inactive | 
O=C(O)C(Cc1cc(I)c(O)c(I)c1)c1ccccc1 (stereo not given) | inactive | 
C1COCO1 | inactive | 
CN1CCN(CCCN2c3ccccc3Sc3ccc(S(=O)(=O)N(C)C)cc32)CC1 | inactive | 
Cc1ccc(/C=N/n2c(-c3ccccc3)csc2=S)cc1 | inactive | 
C/C=C/C=C/CCCCCCCO | inactive | 
CC(C)(C)CC(C)(C)c1ccc(OCCO)cc1 | inactive | 
